Each structure is given as a SMILES string. Activity calls are given as the source filed them. How the source made its calls: active means hit-call score of the fitted dose curve at least 0.9, where 1 is the maximum; inactive means score below 0.9.

The experiment deals with CYP2C8, CYP2C8 (gene 1558) (UniProt P10632). Briefly: ERF_FR_ADME_hCYP2C8: Eurofins (ERF) CYP450-related Enzyme Activity (ADME) Assay for CYP2C8. As for the experimental part: ERF_FR_ADME_hCYP2C8 is a biochemical, single-readout assay that uses extracted gene-proteins in a cell-free assay. Measurements were taken 0.16 hour after chemical dosing in a 96-well plate. See CYP2C8 inhibition (HLM, amodiaquine substrate).ERF_FR_ADME_hCYP2C8 is an assay component calculated from the ERF_FR_ADME_hCYP2C8 assay. It is designed to measure enzyme activity using a type of enzyme reporter as detected by peak area response of desethylamodiaquine with HPLC-MS/MS technology.Data from the assay component ERF_FR_ADME_hCYP2C8 was analyzed at the assay endpoint, ERF_FR_ADME_hCYP2C8, in the positive analysis fitting direction relative to acetonitrile as the negative control and baseline of activity. Using a type of enzyme reporter, loss-of-signal activity can be used to understand changes in enzymatic activity as they relate to gene CYP2C8. To generalize the intended target to other relatable targets, this assay endpoint is annotated to the cyp intended target family, where the subfamily is […].
CYP2C8, CYP2C8 (gene 1558), sequence (P10632 whole entry, looked up): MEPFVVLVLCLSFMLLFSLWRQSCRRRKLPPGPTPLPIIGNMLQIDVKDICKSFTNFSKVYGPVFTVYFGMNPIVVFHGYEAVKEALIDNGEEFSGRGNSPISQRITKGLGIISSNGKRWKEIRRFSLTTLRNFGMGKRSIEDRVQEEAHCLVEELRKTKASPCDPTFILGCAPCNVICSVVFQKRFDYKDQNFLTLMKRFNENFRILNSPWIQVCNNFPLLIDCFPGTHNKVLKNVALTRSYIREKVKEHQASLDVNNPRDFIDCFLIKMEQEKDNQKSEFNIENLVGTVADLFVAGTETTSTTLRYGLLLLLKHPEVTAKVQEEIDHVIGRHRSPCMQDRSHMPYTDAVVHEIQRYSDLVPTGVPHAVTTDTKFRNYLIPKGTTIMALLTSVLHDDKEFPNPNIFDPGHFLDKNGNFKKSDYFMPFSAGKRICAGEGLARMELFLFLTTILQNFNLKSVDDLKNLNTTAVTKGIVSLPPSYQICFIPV
Assay cells are incubated for 10 minutes at 37C with 10 uM amodiaquine.
For `CCCCC[C@H](O)CC(=O)CCc1ccc(O)c(OC)c1`, the AC50 (commonly the concentration giving half of the maximal activity seen) is 2.27 µM (active).

Turning to `COc1cc(CCC(=O)CC(=O)CCc2ccc(O)c(OC)c2)ccc1O`, the half-maximal activity concentration (AC50) was 1.83 µM (active).
